Test results from ChEMBL document CHEMBL3988442, “University of Dundee, Small-Polar-MMV Screening Library” (2021).

Assays:
[1] = molecular target: T1, Aspartate--tRNA(Asp/Asn) ligase (Mycobacterium tuberculosis (strain ATCC 25618 / H37Rv)) (UniProt P9WFW3); experiment: Assay for Asp RNA synthetase-1 from Mycobacterium tuberculosis; format: functional; design: scale not given: direction of the effect not stated beside the values; details: 30 µM; further: in the data most compounds retested in dose-response had high values
T1 sequence (whole entry): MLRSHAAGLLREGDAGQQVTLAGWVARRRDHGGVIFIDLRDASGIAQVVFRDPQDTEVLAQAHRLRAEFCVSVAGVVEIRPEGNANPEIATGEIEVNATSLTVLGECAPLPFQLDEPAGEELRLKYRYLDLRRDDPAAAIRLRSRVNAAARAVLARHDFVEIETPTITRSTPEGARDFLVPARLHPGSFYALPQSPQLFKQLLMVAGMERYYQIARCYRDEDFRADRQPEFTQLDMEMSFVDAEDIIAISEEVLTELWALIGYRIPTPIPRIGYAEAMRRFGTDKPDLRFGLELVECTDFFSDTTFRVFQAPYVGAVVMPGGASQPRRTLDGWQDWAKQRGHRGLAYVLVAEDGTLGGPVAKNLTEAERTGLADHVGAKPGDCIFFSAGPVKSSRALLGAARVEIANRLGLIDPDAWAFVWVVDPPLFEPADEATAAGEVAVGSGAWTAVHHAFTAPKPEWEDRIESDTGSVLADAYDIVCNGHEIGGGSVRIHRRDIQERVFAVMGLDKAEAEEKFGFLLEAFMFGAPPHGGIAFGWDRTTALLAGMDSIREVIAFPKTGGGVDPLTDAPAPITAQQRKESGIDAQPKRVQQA

[2] = molecular target: Shiga toxin 2 (Escherichia coli O157:H7) (UniProt P09385+P09386); experiment: E. coli 0.157:H7 Shiga Toxin SOP - stx2 screening assay; format: functional; design: scale not given: direction of the effect not stated beside the values; details: 30 µM

SMILES: COCCN1CCCC1c1nccnc1Nc1nc(C)cs1 (configuration not stated)
- Percent Effect [1]: -3.52%
- Percent Effect [2]: 0.955%

SMILES: CNC1CCCN(Cc2noc(C3CC3)n2)C1 (configuration not stated)
- Percent Effect [1]: -0.881%
- Percent Effect [2]: -5.27%

SMILES: O=C1COC2(CCN(CC3CC3)CC2)CN1c1ccccc1
- Percent Effect [1]: -0.547%
- Percent Effect [2]: 5.01%

SMILES: Cc1nc(CN2CCN(Cc3ccoc3)Cc3cccnc32)cs1
- Percent Effect [1]: 4.04%
- Percent Effect [2]: -1.98%

SMILES: CC1(C(=O)N2CCOCC2)CN(Cc2ccccn2)CCO1 (configuration not stated)
- Percent Effect [1]: 8.77%
- Percent Effect [2]: -6.1%

SMILES: COc1ccc(NC(=O)c2ccc[nH]2)c(N2CCN(C(C)=O)CC2)n1
- Percent Effect [1]: 1.11%
- Percent Effect [2]: 0.954%

SMILES: COCCN1C[C@@H](C)[C@@]2(COCCN(C(=O)Cc3ccccc3)C2)C1
- Percent Effect [1]: 1.75%
- Percent Effect [2]: -6.45%

SMILES: CS(=O)(=O)N1CCc2nc(NC(=O)Nc3c(F)cccc3F)sc2C1
- Percent Effect [1]: -4.11%
- Percent Effect [2]: 4.52%

SMILES: O=C(NCc1ccc(F)cc1)N1CCC(C2OCCO2)CC1
- Percent Effect [1]: 3.59%
- Percent Effect [2]: 1.94%

SMILES: NC(=O)c1csc(C(=O)N2CCCC(n3ccnc3)C2)c1 (configuration not stated)
- Percent Effect [1]: -4.35%
- Percent Effect [2]: 0.351%

SMILES: Cc1cccc(CN2CCC3(CCCN(C(=O)NC4CC4)C3)C2=O)n1 (configuration not stated)
- Percent Effect [1]: 6.63%
- Percent Effect [2]: -5.22%

SMILES: Cc1ccc(NC2CCN(C(=O)Cc3ccc(C#N)cc3)CC2)nn1
- Percent Effect [1]: 4.2%
- Percent Effect [2]: -11.6%

SMILES: Cc1nc(CC(=O)N2CCCCC2c2ccn3ccnc3n2)cs1 (configuration not stated)
- Percent Effect [1]: -0.0744%
- Percent Effect [2]: 4.13%

SMILES: CC(=O)c1ccc(N2CCC(CO)(CCOc3ccccc3)CC2)nc1
- Percent Effect [1]: 0.327%
- Percent Effect [2]: -31.2%

SMILES: CC(C)CCN(C)C(=O)c1nc(S(C)(=O)=O)n2ccccc12
- Percent Effect [1]: -3.39%
- Percent Effect [2]: 26.2%

SMILES: CC(=O)N1CCC(c2cncc(Oc3ccccc3)n2)CC1
- Percent Effect [1]: 0.485%
- Percent Effect [2]: 3.32%

SMILES: Cc1ccc(CNCC2CCc3nnc(C(C)C)n3C2)s1 (configuration not stated)
- Percent Effect [1]: -3.31%
- Percent Effect [2]: -22.4%

SMILES: Cc1scc(C(=O)N2CCC3(CC(=O)NC3=O)C2)c1-c1ccccc1 (configuration not stated)
- Percent Effect [1]: 0.19%
- Percent Effect [2]: 8.3%

SMILES: O=C(c1ccoc1)N1CC[C@H]2OCC[C@@]2(COc2ncccc2F)C1
- Percent Effect [1]: -0.296%
- Percent Effect [2]: 3.1%

SMILES: CCOc1cc(C(=O)N2CCCC(n3cncn3)C2)ccc1C (configuration not stated)
- Percent Effect [1]: 1.17%
- Percent Effect [2]: 17.5%

SMILES: COc1ccc2c(O)c(NC(=O)NCC3CC3)cnc2c1
- Percent Effect [1]: 1.09%
- Percent Effect [2]: -13.7%
